Source: PubChem BioAssay
DT40 TDP1 CPT: DT40-hTDP1 cell growth loss with CPT | Potency, µM (top dose mostly 46.2 µM), most hits filed as inhibitors | chicken DT40 Tdp1-/-;hTDP1 cells + 20 nM CPT, ATP luminescence, 48 h | 420,000 compounds, 12% hits; note: nearly all actives have a fitted effect of over 55% in size
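Cell growth measured by CellTiter-Glo luminescence after a minimum 48 h, 37 C compound exposure with 20 nM CPT in Tdp1-knockout DT40 cells stably expressing hTDP1, seeded 400/well; qHTS titration format.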
ELG1 DNA repair: inhibitors of ELG1-dependent DNA repair in HEK293T cells; HEK293T ELG1-luciferase reporter, luminescence, 16 h; DNA damage induced by 5-fluorouridine; Potency, µM (titrated, usually from 46.1 µM), actives largely listed as inhibitors; 330,000 compounds, 2.3% hits; note: nearly all actives have a fitted effect of over 55% in size
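Overnight (16 hr) co-exposure of 2,000 cells/well to 5-fluorouridine and compound at 37 °C preceded detection. Luciferase was quantified via ONE-Glo luminescence; loss of signal denotes inhibition.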
TDP1 cell noCPT: qHTS for Inhibitors of human tyrosyl-DNA phosphodiesterase 1 (TDP1): qHTS in cells in absence of CPT; DT40 Tdp1-/- hTDP1 cells, no CPT, ATP luminescence, 48 h; 420,000 compounds, 15% hits; Potency, µM (top dose mostly 46.2 µM), hits mostly inhibitors; note: nearly all actives have a fitted effect of over 55% in size
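Luminescent ATP content (CellTiter-Glo) served as the growth readout. Knockout chicken DT40 cells expressing human TDP1 were exposed to compounds without camptothecin for a minimum 48 hr at 37 °C.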
IL1B secr inh: inhibitors of inflammasome signaling (IL-1 beta secretion); THP-1 LPS/ATP IL-1B secretion, AlphaLISA, 16 h; stronger effect = lower value; activity change, % at 57.5 µM; 360,000 compounds, 4.7% hits; AID 743279; in the data active = activity change below about -50%; inconclusive = mostly about -30% to -49%
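Secreted IL-1B measured by AlphaLISA bead assay after 16 h compound exposure of THP-1 cells; compounds (final up to 57.5 uM) added 1 h before LPS (250 ng/mL) and ATP (1.25 mM) stimulation; lower signal means less secretion.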
HT1080 IDH1KD tx: toxicity to HT-1080 IDH1 knockdown cells (counter line). AID 686971. 360,000 compounds, 2% hits. Potency, µM (titrated, usually from 46.1 µM), actives largely listed as cytotoxic. HT-1080 IDH1 knockdown viability, ATP luminescence, 48 h
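IDH1KD HT-1080 cells, 750/well, RPMI + 5% FBS; compound pinned after 2 h settling; 48 h, 37 °C; CellTiter-Glo luminescence; % activity normalised to DMSO and no-cell wells; curves fitted, classed by r2 and efficacy.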
HT1080-NT tox: kills 2HG-producing HT-1080-NT fibrosarcoma cells. Potency, µM (highest dose often 46.1 µM), hits mostly cytotoxic. HT-1080-NT fibrosarcoma viability, CellTiter-Glo ATP luminescence, 48 h. AID 686970. 360,000 compounds, 1.6% hits;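 note: NT is the 2HG producing partner of a matched IDH1 knockdown line; nearly all actives have a fitted effect of over 55% in size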
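HT-1080-NT; 750 cells/well; 5% FBS RPMI; 48 h compound, 37 degrees C; CellTiter-Glo luminescence; curve fitting and curve-class assignment.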
Numbers stand for hits; - = inactive; ? = inconclusive; . = no result shown; ! = not active in a repeat; [ ] = remark or other dose. The list is not random: actives were taken first. Their share in the collection is about 19%. Unless noted, calls come from the whole dose curve; as a rule, active = well fitted curve in the direction sought with a large enough effect; inconclusive = small, poorly fitted or top-dose-only effect, or another doubt; inactive = no such curve, though single readings can be large; an effect the other way counts as inactive or inconclusive.

SMILES	DT40 TDP1 CPT	ELG1 DNA repair	TDP1 cell noCPT	IL1B secr inh	HT1080 IDH1KD tx	HT1080-NT tox
COc1ccc(C2(c3ccc(OC)cc3)NC(=O)N(CC(=O)N3CCOCC3)C2=O)cc1	-	-	-	-	-	-[9.24 µM]
CCc1ccc2[nH]c(=O)c(C(c3nnnn3Cc3ccco3)N3CCC(C)CC3)cc2c1 (stereo not given)	?	-	?	-	-	-
CCCCN(C(=O)c1cccc2c(=O)c(C)c(-c3ccccc3)oc12)c1ccccc1	16µM	?	8.2µM	-	?	-
CC[C@@]1(O)C(=O)OCc2c1cc1n(c2=O)Cc2cc3c([N+](=O)[O-])cccc3nc2-1	0.034µM	.	0.21µM	.	.	.
Cc1ccc(CSc2cn(CC(=O)N3CCCCC3)c3ccccc23)cc1	?	.	23.1µM	.	.	.
CCc1cccc(-n2c(=O)c3cccnc3n2CC(=O)Nc2c(C)cc(C)cc2C)c1	?	.	23µM	.	.	.
O=C(/C=C/c1ccc(Cl)cc1Cl)Nc1ccc(CN2CCOCC2)cc1	?	?	?	-	?	?
CCN(CC)S(=O)(=O)c1ccc2oc(SCC3CN=C(c4ccc(OC)cc4)S3)nc2c1 (stereo not given)	?	?	16µM	-	?	-
O=C(NCc1cccc(Cl)c1)C1Cc2c(-c3ccccc3)ccnc2O1 (stereo not given)	29µM	.	16µM	-	-	-
COc1cc2c(cc1NC(=O)c1cccc(F)c1)CCCC2	?	?	?	-	-	-
COc1cccc(C(=O)Nc2nnc(-c3cccs3)o2)c1	16.4µM	?	?	-	-	-
CC(=O)Nc1c(O)nc(SCc2ccccc2C#N)[nH]c1=O	-	-	-	-	-	-
CCC(CC)C(=O)Nc1ccc2nc(SCc3ccccc3)sc2c1	16µM	.	16µM	.	.	.
CC(C)NC[C@@H](O)COc1ccc(COCCOC(C)C)cc1	-	.	-	.	.	.
COc1cc(/C=N/Nc2ccccc2[N+](=O)[O-])cc(OC)c1O	?	-	6.5µM	-	-	-
CC(C)c1ccc(NC(=O)CSC2=Nc3ccccc3C3=NC(CCC(=O)NC4CCCCC4)C(=O)N23)cc1 (stereo not given)	23µM	.	23µM	.	.	.
COc1cc(C2CC(=O)Nc3c2c(=O)n(C)c(=O)n3C)cc(OC)c1OC (stereo not given)	-	.	-	.	.	.
N#Cc1c(-c2ccccc2)nc(SCC(=O)Nc2nnc(C(F)(F)F)s2)[nH]c1=O	-	-	-	-	-	-
CCOc1ccc(NC(=O)CSC2=Nc3ccccc3C3=NC(CC(=O)NCc4ccco4)C(=O)N23)cc1 (stereo not given)	15µM	.	23µM	.	.	.
COc1cccc(-c2cc(NC=O)c3ncc(-c4ccc(OC)c(OC)c4)n3c2)c1	5.2µM	.	4.1µM	-	6.5µM	2.9µM
CC(=O)c1c(N2CCN(c3cccc(Cl)c3)CC2)nc(=S)n(-c2ccccc2)c1C	?	-	?	-102	-	-
CCCc1ccc(C(=O)NNc2ccccc2F)cc1	-	?	-	-	6.5µM	?
O=C(Cc1ccccc1[N+](=O)[O-])NCC(O)c1ccc2c(c1)OCO2 (stereo not given)	-	.	-	-	-	-
COc1ccc(CNC(=O)CCc2nnc3n(CC(C)C)c(=O)c4ccccc4n23)cc1	-	.	-	.	.	.
N[C@@H](C(=O)N[C@@H]1C(=O)N2C(C(=O)O)=C(CSc3cn[nH]n3)CS[C@H]12)c1ccc(O)cc1	-	.	-	.	.	.
SMILES	DT40 TDP1 CPT	ELG1 DNA repair	TDP1 cell noCPT	IL1B secr inh	HT1080 IDH1KD tx	HT1080-NT tox
COc1ccccc1N1CCN(Cc2cc(=O)oc3cc(C)ccc23)CC1	23µM	.	?	?	-	-
CNC(=S)Nc1cc(C)ccc1OC(F)F	-	-	-	-	-	-
COc1cc(-c2c(-c3cc(OC)c(OC)c(OC)c3)noc2C)ccc1F	0.092µM	?	0.0073µM	-	0.326µM	0.13µM
O=C(CC(c1ccccc1)c1ccccc1)Nc1ccc(C(=O)O)cc1	-	-	-	-	-	-
CN(C)c1ncc2nc(-c3ccccc3)c(=O)n(C)c2n1	-	.	-	.	.	.
O=c1c(-c2cc(F)cc(F)c2)nc2cnc(N3CCOCC3)nc2n1-c1ccccc1	-	.	-	.	.	.
CCOC(=O)[C@@H]1[C@H]2COc3ccccc3[C@@H]2N2C(=O)N(c3cccc(F)c3)C(=O)[C@@]12C	-	?	-	-	-	-
COc1cc(N=C2C(=O)N3c4c(cccc42)C(C)=CC3(C)C)cc(OC)c1	6.5µM	-	5.2µM	-	-	-
Nc1nc(N)c2cc(S(=O)(=O)c3ccc4ccccc4c3)ccc2n1	?	.	1.8µM	-	3.3µM	8.2µM
CCCCn1c(-c2csc(C(C)C)c2)n[nH]c1=S	-	-	-	-	-	-
Cc1cc(C)cc(C(=O)NCC(=O)N2CCN(C(c3ccccc3)c3ccccc3)CC2)c1	?	-	18µM	-	?	?
CCCNC(=O)CSc1nnc(-c2ccco2)n1C	23µM	-	13µM	-	?	-
COc1ccc(OC)c(CNc2ncnc3onc(-c4ccc(Cl)cc4)c23)c1	2.6µM	.	2.9µM	.	.	.
CN1CCN(CCCN2c3ccccc3Sc3ccc(S(=O)(=O)N(C)C)cc32)CC1	16µM	-	23µM	-106	12µM	18µM
COc1cccc(C2C=C(c3ccccc3)Nc3c(C(=O)Nc4ccccc4)cnn32)c1OC (stereo not given)	16µM	.	15µM	.	.	.
COC(=O)c1ccccc1NC(=O)c1ccc(-c2nc(CSc3ccc(C)cc3)c(C)o2)cc1	-	.	-	.	.	.
NC1=NC[C@H](Cc2ccc(O)cc2)N1CCCCC1CCCCC1	4.6µM	?	2.6µM	-58	-	-
Cc1nc(N2CCN(Cc3ccc4c(c3)OCO4)CC2)c2cc(-c3ccccc3)sc2n1	18µM	?	23µM	-62	-	-
Cc1cccc(C(=O)Nc2c(C#N)c(C)c(C)n2Cc2ccccc2)c1	?	-	16µM	-	-	-
O=C(Cn1c(=O)oc2cc(S(=O)(=O)N3CCCCCC3)ccc21)Nc1cccc(C(F)(F)F)c1	8.2µM	.	9.2µM	.	.	.
CC1=C(C(=O)Nc2ccccc2C(=O)NCCCOC(C)C)SCCO1	-	-	-	-	-	-
O=S(=O)(c1ccc(Cl)c(NC(=S)Nc2ccccc2N2CCOCC2)c1)N1CCOCC1	-	-	-	-	-	-
Cc1cc(C)c(NC(=O)CN(C)S(=O)(=O)c2ccc3c(c2)CCC(=O)N3)c(C)c1	-	.	-	.	.	.
COc1cc(=O)n2c(c1C(=O)NC(C)c1ccco1)CCN(C(=O)c1ccnc(Cl)c1)CC2 (stereo not given)	-[9.04 µM]	.	-	.	.	.
